We go through 40 compounds from PubChem BioAssay (NCI).

Compounds without any hit were thinned out: in the full panel of roughly 79,000, 15% have a hit. Active and inactive are the calls of the source. Cut-off read from the data, not from the text of the source: active = growth inhibition above about 70%; inactive = the rest.

This assay can be described thus: NCI Yeast Anticancer Drug Screen. Data for the mlh1 rad18 strain (AID 175). As to conditions: S. cerevisiae mlh1 rad18 strain growth inhibition; at 50.0 µM; hits give high values. Summed up: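 Growth inhibition of the yeast strain was measured after compound exposure and expressed relative to vehicle-treated controls. The strain carries defined defects in DNA damage repair.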
As to `CC1(C)N=C(C(N)=O)c2[nH]cnc2N1`, the growth inhibition is -51.2% (inactive).

As for `CN(C(=O)C1C2c3ccccc3C(c3ccccc32)C1C(=O)N(C)c1ccccc1)c1ccccc1` (stereo not given), the growth inhibition was 21.9% (inactive).

With `CCc1c(CBr)c(=O)[nH]c2ccccc12`, the growth inhibition was 2.55% (inactive).

In the case of `CCCCNC(=O)C(CCCC)C(CCC)(CCC)CCCC` (stereo not given), the growth inhibition is 3.55% (inactive).

`COc1cccc2c1C(=O)c1c(O)c3c(c(O)c1C2=O)C[C@@](O)(c1csc(-c2ccncc2)n1)C[C@@H]3OC1CC(N)C(O)C(C)O1` (stereo not given in full): the growth inhibition was 25.8% (inactive).

`CO[C@H]1CC[C@@]2(C)C(=CC[C@H]3[C@@H]4CC[C@H]([C@H](C)CCCC(C)C)[C@@]4(C)CC[C@@H]32)C1`: the growth inhibition was 9% (inactive).

Consider `CN(C)c1nc(=O)c2c(ccc3ccccc32)o1`, for which the growth inhibition was -3.7% (inactive).

For `NCC(=O)Nc1ccc(C(=O)O)cc1`, the growth inhibition is 9.1% (inactive).

As to `CCNC(=S)N/N=C/c1cc(OC)ccc1O`, the growth inhibition was -13.9% (inactive).

For `CC(C)COC(=O)N1N=NC2C3OC(CC3=O)C21` (stereo not given), the growth inhibition was -15.7% (inactive).

With `CCCSc1nc2c(c(=O)n(C)c(=O)n2C)n1C`, the growth inhibition was 6.5% (inactive).

Consider `O=C(Nc1cccc([N+](=O)[O-])c1)Nc1ccccc1F`, for which the growth inhibition is 9.55% (inactive).

On to `FS(F)(F)(F)(F)c1cccc(NC(=S)SCc2ccc3c(c2)OCO3)c1`, for which the growth inhibition is 98.3% (active).

With `C/C(=N\Nc1ccc2ccccc2n1)c1ccccc1O`, the growth inhibition is -3.5% (inactive).

With `N.N.N.N.N.O=S(=O)([O-])S(=O)(=O)[O-].[Co+3]`, the growth inhibition is -9% (inactive).

Consider `CC(C)(C)NC(=O)NCC1CCCC1NC(=O)NC(C)(C)C` (stereo not given), for which the growth inhibition was -10.4% (inactive).

For `CCNC(=S)NC1CCCCC1`, the growth inhibition is 12.3% (inactive).

As to `CCOC(=O)Cc1c(Cc2[nH]c(C(=O)OCc3ccccc3)c(CC(=O)OCC)c2CC(=O)OCC)[nH]c(C(=O)OCc2ccccc2)c1CC(=O)OCC`, the growth inhibition was -17.3% (inactive).

`CCN(CC)CCNc1cc(OC)c(N)c2cccnc12`: the growth inhibition is 40.4% (inactive).

For `O=[N+]([O-])C1CC(O)C(O)CC1c1ccc2c(c1)OCO2` (stereo not given), the growth inhibition was 3.7% (inactive).

Consider `Cc1n(C)nn[n+]1C`, for which the growth inhibition was -16.5% (inactive).

Turning to `COc1ccc(N=Cc2cc(OC)c(OC)c(OC)c2)cc1`, the growth inhibition is 0.95% (inactive).

For `c1cn2cnnc2n2cnnc12`, the growth inhibition was -9.8% (inactive).

As for `COc1ccc(NC2CC(C)N(C(=O)c3ccccc3)O2)cc1` (stereo not given), the growth inhibition was -19.2% (inactive).

For `CC/C=C\CCCCC`, the growth inhibition was 4.7% (inactive).

Turning to `O=C(O)CSC(CC(=O)O)C(=O)O` (stereo not given), the growth inhibition was 4.25% (inactive).

For `O=C(ON=C1c2ccccc2C(Br)C(Br)c2ccccc21)c1cc([N+](=O)[O-])cc([N+](=O)[O-])c1` (stereo not given), the growth inhibition is 27.5% (inactive).

As for `Cc1cc(OC(=O)c2c(C)cc(OC(=O)c3c(C)cc(O)cc3O)cc2O)cc(O)c1C(=O)O`, the growth inhibition is -2.15% (inactive).

Take `CCOC(=O)NCc1ccccc1`: the growth inhibition is 20.1% (inactive).

With `CNCCCC1c2ccccc2C=Cc2ccccc21`, the growth inhibition was 11.8% (inactive).

Take `COc1cc(C(=O)O)cc(O)c1OC`: the growth inhibition is 8.45% (inactive).

Turning to `O=C(O)CSc1nc2cc(Cl)c(Cl)cc2[nH]1`, the growth inhibition is -7.55% (inactive).

As to `[Cl][Tb]([Cl])[Cl]`, the growth inhibition is 29% (inactive).

Turning to `CCCOC(=O)COc1ccccc1`, the growth inhibition was 2.4% (inactive).

As to `CC12CCC(=O)C=C1CCC1C2CCC2(C)C1CCC2(O)C(=O)Cn1c(=O)[nH]cc(F)c1=O` (stereo not given), the growth inhibition is 11.4% (inactive).

Turning to `O=S(=O)(O)O.[NH-]CC1(C[NH-])CCCCC1.[Pt+2]`, the growth inhibition was -46.4% (inactive).

For the compound `CNCC(OC(C)C)c1ccc(O)c(O)c1` (stereo not given), the growth inhibition is 16.2% (inactive).

For `S=c1nc[nH]c2c1CN(Cc1ccccc1)CC2`, the growth inhibition was -6.8% (inactive).

Regarding `O=C1C(Cc2ccccc2)CCCC1Cc1ccccc1` (stereo not given), the growth inhibition is 3.35% (inactive).

Take `Cn1ccnc1Sc1ccccn1`: the growth inhibition was 6.15% (inactive).
